Screen size: about 5,500 compounds; about 2,000 (36%) were called active. Not shown: some 18% with an inconclusive outcome. No stated cut-off is given here; in the data, active means normalized growth mostly below about 0.91 (no sharp cut-off); inconclusive means no clear call, values can overlap the other calls; inactive means mostly above about 0.92. The list shows a part of the results.
Experiment: chemical genetic growth profiling, strain panel (AID 1159580);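 further: tested at 20 µM; growth read once vehicle control cultures reached saturation at 30 °C; 1 = growth at the plate median or of vehicle wells; lower values mean less growth of the strain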
Settings: S. cerevisiae deletion strains, growth OD

Measured: normalized growth

COc1cc(C(=O)NCCCCCC(=O)O)cc(OC)c1OC
inactive: locus YAL021C, strain ccr4, active compounds read low 0.976 | locus YAL026C, strain drs2, active compounds read low 0.981 | locus YAL030W, strain snc1, active compounds read low 0.959 | locus YBL061C, strain skt5, active compounds read low 0.973 | locus YBR009C, strain hhf1, active compounds read low 0.977 | locus YBR023C, strain chs3, active compounds read low 0.986 | locus YBR171W, strain sec66, active compounds read low 0.97 | locus YBR231C, strain swc5, active compounds read low 0.978 | locus YBR279W, strain paf1, active compounds read low 0.979 | locus YCL011C, strain gbp2, active compounds read low 0.977 | locus YCL016C, strain dcc1, active compounds read low 0.982 | locus YCL061C, strain MRC1, active compounds read low 0.995 | locus YCL069W, strain vba3, active compounds read low 0.984 | locus YCR088W, strain abp1, active compounds read low 0.986 | locus YDL005C, strain med2, active compounds read low 0.973 | locus YDL040C, strain nat1, active compounds read low 0.981 | locus YDR001C, strain nth1, active compounds read low 0.969 | locus YDR069C, strain doa4, active compounds read low 0.973 | locus YDR137W, strain rgp1, active compounds read low 0.975 | locus YDR159W, strain sac3, active compounds read low 0.966 | locus YDR195W, strain ref2 0.966 | locus YDR297W, strain sur2, active compounds read low 0.962 | locus YDR334W, strain swr1, active compounds read low 0.935 | locus YDR335W, strain msn5, active compounds read low 0.975 | locus YDR392W, strain spt3, active compounds read low 0.983 | locus YEL003W, strain gim4, active compounds read low 0.98 | locus YEL037C, strain rad23, active compounds read low 0.985 | locus YEL061C, strain CIN8 (second series), active compounds read low 0.974 | locus YER015W, strain faa2, active compounds read low 0.972 | locus YER016W, strain bim1, active compounds read low 0.981 | locus YER111C, strain swi4, active compounds read low 0.979 | locus YER155C, strain BEM2 (second series), active compounds read low 0.969 | locus YFR010W, strain ubp6, active compounds read low 0.966 | locus YGL167C, strain pmr1, active compounds read low 0.986 | locus YGL173C, strain kem1, active compounds read low 0.959 | locus YGL227W, strain vid30, active compounds read low 0.976 | locus YGL240W, strain doc1, active compounds read low 0.972 | locus YGL253W, strain hxk2, active compounds read low 0.986 | locus YHR013C, strain ard1, active compounds read low 0.973 | locus YHR027C, strain rpn1, active compounds read low 0.964 | locus YHR030C, strain SLT2, active compounds read low 0.972 | locus YHR079C, strain IRE1, active compounds read low 0.974 | locus YHR142W, strain chs7, active compounds read low 0.981 | locus YJL092W, strain hpr5, active compounds read low 0.994 | locus YJL095W, strain BCK1 (second series), active compounds read low 0.977 | locus YJL095W, strain BCK1, active compounds read low 1.02 | locus YJL115W, strain asf1, active compounds read low 0.975 | locus YJL129C, strain trk1, active compounds read low 0.999 | locus YJL154C, strain vps35, active compounds read low 0.97 | locus YJL164C, strain tpk1, active compounds read low 0.998 | locus YJL166W, strain qcr8, active compounds read low 0.974 | locus YJL187C, strain SWE1, active compounds read low 0.983 | locus YJR066W, strain TOR1, active compounds read low 0.923 | locus YKL160W, strain elf1, active compounds read low 0.992 | locus YKR026C, strain gcn3, active compounds read low 0.993 | locus YKR091W, strain srl3, active compounds read low 0.984 | locus YLL001W, strain dnm1, active compounds read low 0.998 | locus YLL026W, active compounds read low 0.964 | locus YLL041C, strain sdh2, active compounds read low 0.981 | locus YLR027C, strain aat2, active compounds read low 0.977 | locus YLR113W, strain HOG1, active compounds read low 1.01 | locus YLR221C, strain rsa3, active compounds read low 0.991 | locus YLR258W, strain gsy2, active compounds read low 0.987 | locus YLR262C, strain YPT6 (second series), active compounds read low 0.962 | locus YLR320W, strain mms22, active compounds read low 0.985 | locus YLR342W, strain FKS1, active compounds read low 0.985 | locus YLR357W, strain rsc2, active compounds read low 1.01 | locus YLR370C, strain arc18, active compounds read low 0.973 | locus YLR384C, strain iki3, active compounds read low 0.975 | locus YML120C, strain ndi1, active compounds read low 0.987 | locus YMR058W, strain fet3, active compounds read low 0.974 | locus YMR125W, strain sto1, active compounds read low 0.979 | locus YMR129W, active compounds read low 0.995 | locus YMR205C, strain PFK2, active compounds read low 0.968 | locus YMR231W, strain pep5, active compounds read low 0.991 | locus YNL071W, strain lat1, active compounds read low 0.985 | locus YNL183C, strain NPR1, active compounds read low 0.935 | locus YNL209W, strain ssb2, active compounds read low 0.977 | locus YNL248C, strain rpa49, active compounds read low 0.986 | locus YNL322C, strain KRE1 (second series), active compounds read low 0.966 | locus YNR049C, strain mso1, active compounds read low 0.976 | locus YOR001W, strain rrp6, active compounds read low 0.977 | locus YOR070C, strain gyp1, active compounds read low 0.978 | locus YOR080W, strain dia2, active compounds read low 0.974 | locus YOR083W, strain WHI5, active compounds read low 0.98 | locus YOR106W, strain vam3, active compounds read low 0.979 | locus YOR231W, strain MKK1, active compounds read low 0.99 | locus YOR265W, strain rbl2, active compounds read low 0.973 | locus YOR270C, strain vph1, active compounds read low 0.996 | locus YOR290C, strain snf2, active compounds read low 0.976 | locus YPL051W, strain arl3, active compounds read low 0.988 | locus YPL078C, strain atp4, active compounds read low 0.98 | locus YPL106C, strain sse1, active compounds read low 0.916 | locus YPL240C, strain hsp82, active compounds read low 0.982 | locus YPL256C, strain CLN2, active compounds read low 0.93

— PubChem BioAssay AID1159580 (chemical genetic matrix, 2015)
